PubChem BioAssay AID624331 (National Center for Advancing Translational Sciences (NCATS), 2012)
Records with an inconclusive call do not appear. The source made the active and inactive calls. Calls come from the whole dose curve; as a rule, active = well fitted activation curve with a large enough effect; inconclusive = small, poorly fitted or top-dose-only effect; inactive = no such curve, though single readings can be large or run the other way.

Assay: qHTS assay for re-activators of p53 using a Luc reporter: Hit Validation with no p53 Expressed; for activity change, positive = activation: 0% is about no effect
Settings: p53-null cells, luciferase reporter counter-screen; series mostly up to 46.1 µM; activity change, positive = activation: at the top concentration
Procedure, shortened: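 Counter-screen of primary hits in a cell line not transfected with p53, in Opti-MEM with 10% FBS; compounds at several concentrations (10 mM stock, 1:5; top 46.1 µM in well), 24 h at 37 deg C, 5% CO2. Luminescence read after 10 min with Amplite reagent.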
Potency is the fitted concentration of half-maximal effect.

SMILES | activity change, positive = activation | Potency
O=C(CSc1nnnn1C1CCCCC1)NCCc1ccccc1 | -22.1% (inactive) | –
CCOC(=O)C1=C(C)Nc2ncnn2C1c1c[nH]c2ccccc12 (centres undefined) | 13.4% (inactive) | –
O=C(COC(=O)CNC(=O)c1ccc([N+](=O)[O-])o1)Nc1ncc(C(F)(F)F)cc1Cl | 95.4% (inactive) | –
CN(CC(=O)Nc1ccc(Cl)c(Cl)c1)C(=O)C1CCCC1 | -43.5% (inactive) | –
Nc1cccc(-c2nc3ccc(C(=O)c4ccccc4)cc3[nH]2)c1 | -22.3% (inactive) | –
COc1cccc(C(=O)c2sc(NC(C)C)nc2N)c1 | 16.8% (inactive) | –
CCc1nnc(NC(=O)CCC(=O)Nc2ccccc2)s1 | 6.24% (inactive) | –
CN(C)c1ccc(N=Cc2nc(-c3ccccc3)oc2OC(=O)c2cccc(Cl)c2)cc1 | 44.4% (inactive) | –
Cc1cccc(-n2c(C)cc(/C=N\NC(=O)c3cccs3)c2C)c1 | 32.6% (inactive) | –
Clc1ccc(OCc2nc(-c3ccccn3)no2)c(Br)c1 | 76.4% (inactive) | –
COC(=O)c1c(C)[nH]c(C(=O)/C=C/c2ccccc2)c1C | 1.34% (inactive) | –
CC(C)CNC(=S)Nc1ccc(Oc2ccccc2)cc1 | 48.1% (inactive) | –
Cn1c(=N)n(CC(=O)c2ccc(Cl)c(Cl)c2)c2ccccc21 | 57.6% (inactive) | –
O=C(Nc1nc(-c2ccco2)c(-c2ccco2)s1)c1ccc(F)cc1F | -21.9% (inactive) | –
CCN(CC)C(=O)CSC(=Nc1ccccc1F)NC#N | 23% (inactive) | –
CCOc1ccc(-n2c(SCc3nc(-c4cccs4)no3)nnc2-c2ccncc2)cc1 | -28.2% (inactive) | –
Cc1noc(C)c1C(=O)OCC(=O)N1CCc2ccccc21 | 36.3% (inactive) | –
c1ccc(-c2ccc(-c3ccccn3)nn2)nc1 | 35.1% (inactive) | –
O=C(O)CCCC(=O)NCCc1ccncc1 | 18.6% (inactive) | –
O=C(Cc1ccccc1)NCc1ccc(F)cc1 | 13.7% (inactive) | –

SMILES | activity change, positive = activation | Potency
COCCNc1nc2sc3c(c2c(=O)n1Cc1ccco1)CCCCC3 | 14.1% (inactive) | –
CN1C(=O)C2(OCC(CO)([N+](=O)[O-])CO2)c2ccccc21 (centres undefined) | -34.5% (inactive) | –
CS(=O)(=O)c1ccc2nc(NC(=O)CCNC(=O)c3ccccc3Cl)sc2c1 | 80.4% (inactive) | –
Clc1ccc(-c2nnc(SCc3ccon3)o2)c(Cl)c1 | – | 1840 nM (active)
O=S(=O)(N/N=C/c1ccccc1OCc1ccc(Cl)cc1)c1ccccc1 | -19.1% (inactive) | –
Nc1c(C(=O)CSc2ccccn2)c(=O)[nH]c(=O)n1C1CC1 | 18.4% (inactive) | –
CC(C)C(=O)NC(c1cccs1)c1cc([N+](=O)[O-])c2cccnc2c1O (centres undefined) | -6.46% (inactive) | –
c1ccc(COc2ccc(OCCOCCn3cncn3)cc2)cc1 | – | 1300 nM (active)
O=[N+]([O-])c1cccc(NC(=S)N2CCc3ccccc32)c1 | -2.98% (inactive) | –
Cc1ccc(C)c(Oc2cc(NC(=O)CCCn3nc(C)c([N+](=O)[O-])c3C)cc([N+](=O)[O-])c2)c1 | -48.2% (inactive) | –
Fc1cc(NCc2ccccc2)nc(NCc2ccccc2)n1 | 8.92% (inactive) | –
CC(C)(C)NC(=O)CSC(=Nc1ccccc1F)NC#N | 36.7% (inactive) | –
Cc1cc(N2CCCCC2)n2ncc(-c3ccc(Cl)cc3)c2n1 | -11.1% (inactive) | –
NS(=O)(=O)c1ccc(CCNCc2cccnc2)cc1 | -31.2% (inactive) | –
COc1ccc(NC(=O)COC(=O)C23CC4CC(CC(O)(C4)C2)C3)cc1Cl | -41.7% (inactive) | –
CC(=O)c1cccc(NC(=O)c2sc(Cl)nc2C)c1 | -42.3% (inactive) | –
CCCCCc1nnc(NC(=O)C2CCCO2)s1 (centres undefined) | -9.05% (inactive) | –
Cc1ccc(C)c(C(=O)COC(=O)c2n[nH]c3ccccc23)c1 | 23% (inactive) | –
COc1cc(CN2CCCCC2C(=O)Nc2ccc(Oc3ccccc3)nc2)ccc1O (centres undefined) | 1.55% (inactive) | –
